# Test results published in PubChem BioAssay.
# The source made the active and inactive calls.
# Assays:
# [1] = system: Plasmodium falciparum Sir2 (PF13_0152, Sir2A); assay: pfSir2 binders on small-molecule microarrays, primary screen, biochemical, small-molecule microarray, 635 nm fluorescence (AID 1098); conditions: small-molecule microarray binding, fluorescence 635 nm; higher = more signal;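 further: score merges spot fluorescence intensity with its signal-to-noise ratio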
# [2] = small-molecule microarray binders of probe aDKK1, primary screen, biochemical, biotinylated probe, 635/667 nm fluorescence (AID 1099); conditions: higher = more signal;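 further: score merges 667nm spot fluorescence with signal to noise across triplicate slides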
# [3] = small-molecule microarray binders of probe aCHRDL2, primary screen, biochemical, biotinylated probe, 635/667 nm fluorescence (AID 1100); conditions: higher = more signal
# [4] = splicing luciferase reporter signal modulators, primary screen, spliceosome inhibition project, cell-based, HEK293, splice +/- reporter (AID 1101); conditions: luminescence, 24 h, higher = more signal, called active from +8 up or from −8 down;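 further: HEK293 cells carrying a splicing-competent luciferase reporter gene; test concentration not given here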
# [5] = target: Fibroblast growth factor 10 (Homo sapiens) (UniProt O15520); assay: FGF10 binders on small-molecule microarrays, primary screen, biochemical, small-molecule microarray, 635 nm fluorescence (AID 1102); conditions: FGF10 binding, fluorescence 635 nm, higher = more signal
# [6] = system: glycogen synthase kinase-3 (GSK3A per assay name; protocol says GSK3B); assay: GSK3 binders on small-molecule microarrays, primary screen, biochemical, small-molecule microarray, 635 nm fluorescence, GSK3A (AID 1103); conditions: small-molecule microarray binding, fluorescence 635 nm; higher = more signal; further: the record names both GSK3A and GSK3B
# [7] = target: Epidermal growth factor receptor (Homo sapiens) (UniProt P00533); assay: EGFR binders on small-molecule microarrays, primary screen, biochemical, small-molecule microarray, 635 nm fluorescence (AID 1104); conditions: EGFR binding, higher = more signal;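 further: score merges 667 nm emission intensity with spot signal to noise over triplicate slides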
# [8] = target: Follistatin-related protein 3 (Homo sapiens) (UniProt O95633); assay: FSTL3 binders on small-molecule microarrays, primary screen, biochemical, small-molecule microarray, 635 nm fluorescence (AID 1105); conditions: FSTL3 binding, higher = more signal;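 further: score merges emission near 667 nm and signal to noise per printed spot across three slides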
# [9] = target: Dickkopf-related protein 1 (Homo sapiens) (UniProt O94907); assay: DKK1 binders on small-molecule microarrays, primary screen, biochemical, small-molecule microarray, 635 nm fluorescence scan (AID 1106); conditions: DKK1 binding, higher = more signal;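 further: score merges emission near 667 nm with signal to noise over three replicate slides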
# [10] = system: Inhibin beta A chain (activin A); assay: INHBA (activin A) binders on microarrays, primary screen, biochemical, small-molecule microarray, 635 nm fluorescence scan (AID 1107); conditions: small-molecule microarray binding, higher = more signal;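 further: mouse activin A protein probed at 4.33 µg/mL on printed slides; score merges bound-protein fluorescence near 667 nm with spot signal-to-noise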
# [11] = system: Human papillomavirus type 1a protein E7 (residues 44-93); assay: HPV1a E7 fragment binders on microarrays, primary screen, biochemical, small-molecule microarray, residues 44-93, 635 nm fluorescence (AID 1108); conditions: small-molecule microarray binding, fluorescence 635 nm; higher = more signal;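 further: E7 fragment applied at 1 µg/mL in TBST for 1 h at 4 C; score combines spot fluorescence with its signal to noise ratio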
# [12] = modulators of HCV replicon luciferase signal, primary screen, HCV replication inhibitor project, Huh7 cells, luciferase reporter (AID 1109); conditions: 48 h, higher = more signal;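 further: huh7 hepatoma cells harbouring a luciferase neomycin HCV replicon reporter; luciferase luminescence as measure of HCV replicon replication; test concentration not given here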
# [13] = target: Left-right determination factor 2 (Homo sapiens) (UniProt O00292); assay: LEFTY2 binders on small-molecule microarrays, primary screen, biochemical, small-molecule microarray, 635 nm fluorescence scan (AID 1110); conditions: LEFTY2 binding, higher = more signal
# [14] = target: Calmodulin-1 (Homo sapiens) (UniProt P0DP23); assay: CALM1 binders on microarrays, EGTA buffer, profiling panel, biochemical, small-molecule microarray, Cy5-labelled CALM1 (AID 1111); conditions: Cy5-CALM1 binding fluorescence, higher = more signal;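 further: labelled calmodulin applied in Tris saline Tween buffer holding calcium plus EGTA and DTT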
# [15] = target: Calmodulin-1 (Homo sapiens) (UniProt P0DP23); assay: calcium-bound CALM1 binders on microarrays, profiling panel, artefact control for SMM control-protein annotation, biochemical, small-molecule microarray, Cy5-labelled CALM1, plus calcium (AID 1112); conditions: Cy5-CALM1 binding fluorescence, higher = more signal;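 further: score merges spot fluorescence with signal to noise from triplicate slides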
# [16] = small-molecule microarray binders of probe aWnt5a, primary screen, biochemical, biotinylated probe, 635/667 nm fluorescence (AID 1113); conditions: higher = more signal;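 further: score merges 667 nm fluorescence intensity with signal-to-noise per printed feature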
# [17] = small-molecule microarray binders of probe aShh, primary screen, biochemical, biotinylated probe, 635/667 nm fluorescence (AID 1114); conditions: higher = more signal;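 further: probe is biotin-labelled aShh protein from a stem cell growth factor screen; measures binding of labelled protein to compounds printed on the slide; score merges feature fluorescence at 667 nm with signal-to-noise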
# [18] = small-molecule microarray binders of probe aNog, primary screen, biochemical, biotinylated probe, 635/667 nm fluorescence (AID 1115); conditions: higher = more signal;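 further: probe is biotinylated aNog protein used at 0.15 µg/mL for 1 h at 4 C; z-score combines 667 nm fluorescence of each spot with its signal to noise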
# [19] = target: Torsin-1A-interacting protein 1 (Homo sapiens) (UniProt Q5JTV8); assay: LAP1 binders from COS7 cell lysate, primary screen, small-molecule microarray, 635/667 nm fluorescence (AID 1116); conditions: COS7-hLAP1 lysate binding, 635 nm fluorescence, higher = more signal
# [20] = target: Alpha-bungarotoxin (Bungarus multicinctus) (UniProt P60615); assay: alpha-bungarotoxin binders on microarray, profiling panel, artefact control for SMM control protein annotation, biochemical, small-molecule microarray, Alexa647 label, 635/667 nm fluorescence (AID 1117); conditions: alpha-BTX-A647 binding fluorescence, higher = more signal
# Chain of Alpha-bungarotoxin (Bungarus multicinctus) (P60615 whole entry, looked up): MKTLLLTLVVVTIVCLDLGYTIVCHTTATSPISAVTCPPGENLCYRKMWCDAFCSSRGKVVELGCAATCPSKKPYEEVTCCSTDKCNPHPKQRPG
# Chain of Dickkopf-related protein 1 (Homo sapiens) (O94907 whole entry, looked up): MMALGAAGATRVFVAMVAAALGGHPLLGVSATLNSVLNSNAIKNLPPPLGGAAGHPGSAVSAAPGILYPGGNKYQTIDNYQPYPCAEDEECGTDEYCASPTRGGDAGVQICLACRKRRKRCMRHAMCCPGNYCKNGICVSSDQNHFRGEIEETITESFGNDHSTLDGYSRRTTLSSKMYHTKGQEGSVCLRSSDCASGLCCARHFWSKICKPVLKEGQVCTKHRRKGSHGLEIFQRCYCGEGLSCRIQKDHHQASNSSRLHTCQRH
# Chain of Torsin-1A-interacting protein 1 (Homo sapiens) (Q5JTV8 whole entry, looked up): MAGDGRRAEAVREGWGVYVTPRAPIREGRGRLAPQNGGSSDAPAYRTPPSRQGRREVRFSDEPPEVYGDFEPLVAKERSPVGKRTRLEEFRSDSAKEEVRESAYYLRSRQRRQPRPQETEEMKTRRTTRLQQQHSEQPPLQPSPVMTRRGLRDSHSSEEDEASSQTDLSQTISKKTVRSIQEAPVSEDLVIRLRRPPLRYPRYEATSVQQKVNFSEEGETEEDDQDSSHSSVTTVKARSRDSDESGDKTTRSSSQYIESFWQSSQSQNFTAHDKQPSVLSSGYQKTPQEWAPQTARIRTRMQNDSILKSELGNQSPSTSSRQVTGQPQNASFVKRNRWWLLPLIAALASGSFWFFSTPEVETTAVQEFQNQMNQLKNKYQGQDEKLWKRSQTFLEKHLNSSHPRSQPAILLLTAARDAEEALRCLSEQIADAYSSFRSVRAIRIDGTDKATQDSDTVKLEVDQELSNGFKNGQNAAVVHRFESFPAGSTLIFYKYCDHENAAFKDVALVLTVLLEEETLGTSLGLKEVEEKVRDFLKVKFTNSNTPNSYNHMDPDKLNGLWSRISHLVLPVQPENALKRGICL
# Chain of Left-right determination factor 2 (Homo sapiens) (O00292 whole entry, looked up): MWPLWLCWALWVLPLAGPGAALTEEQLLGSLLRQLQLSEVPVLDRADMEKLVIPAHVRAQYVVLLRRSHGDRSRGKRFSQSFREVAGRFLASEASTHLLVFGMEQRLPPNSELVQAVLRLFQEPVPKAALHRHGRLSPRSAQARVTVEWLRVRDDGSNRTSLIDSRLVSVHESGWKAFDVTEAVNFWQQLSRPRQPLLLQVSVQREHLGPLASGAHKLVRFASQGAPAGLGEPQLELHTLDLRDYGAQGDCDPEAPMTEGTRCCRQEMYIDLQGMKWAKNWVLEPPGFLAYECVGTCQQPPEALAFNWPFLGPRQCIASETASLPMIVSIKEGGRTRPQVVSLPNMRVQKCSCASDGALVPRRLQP
# Chain of Fibroblast growth factor 10 (Homo sapiens) (O15520 whole entry, looked up): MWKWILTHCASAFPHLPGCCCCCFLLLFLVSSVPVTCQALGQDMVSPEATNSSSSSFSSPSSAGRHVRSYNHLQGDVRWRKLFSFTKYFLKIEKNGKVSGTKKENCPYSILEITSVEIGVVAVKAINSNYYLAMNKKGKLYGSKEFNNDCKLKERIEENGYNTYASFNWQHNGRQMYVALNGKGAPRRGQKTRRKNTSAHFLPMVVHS
# Chain of Epidermal growth factor receptor (Homo sapiens) (P00533 whole entry, looked up): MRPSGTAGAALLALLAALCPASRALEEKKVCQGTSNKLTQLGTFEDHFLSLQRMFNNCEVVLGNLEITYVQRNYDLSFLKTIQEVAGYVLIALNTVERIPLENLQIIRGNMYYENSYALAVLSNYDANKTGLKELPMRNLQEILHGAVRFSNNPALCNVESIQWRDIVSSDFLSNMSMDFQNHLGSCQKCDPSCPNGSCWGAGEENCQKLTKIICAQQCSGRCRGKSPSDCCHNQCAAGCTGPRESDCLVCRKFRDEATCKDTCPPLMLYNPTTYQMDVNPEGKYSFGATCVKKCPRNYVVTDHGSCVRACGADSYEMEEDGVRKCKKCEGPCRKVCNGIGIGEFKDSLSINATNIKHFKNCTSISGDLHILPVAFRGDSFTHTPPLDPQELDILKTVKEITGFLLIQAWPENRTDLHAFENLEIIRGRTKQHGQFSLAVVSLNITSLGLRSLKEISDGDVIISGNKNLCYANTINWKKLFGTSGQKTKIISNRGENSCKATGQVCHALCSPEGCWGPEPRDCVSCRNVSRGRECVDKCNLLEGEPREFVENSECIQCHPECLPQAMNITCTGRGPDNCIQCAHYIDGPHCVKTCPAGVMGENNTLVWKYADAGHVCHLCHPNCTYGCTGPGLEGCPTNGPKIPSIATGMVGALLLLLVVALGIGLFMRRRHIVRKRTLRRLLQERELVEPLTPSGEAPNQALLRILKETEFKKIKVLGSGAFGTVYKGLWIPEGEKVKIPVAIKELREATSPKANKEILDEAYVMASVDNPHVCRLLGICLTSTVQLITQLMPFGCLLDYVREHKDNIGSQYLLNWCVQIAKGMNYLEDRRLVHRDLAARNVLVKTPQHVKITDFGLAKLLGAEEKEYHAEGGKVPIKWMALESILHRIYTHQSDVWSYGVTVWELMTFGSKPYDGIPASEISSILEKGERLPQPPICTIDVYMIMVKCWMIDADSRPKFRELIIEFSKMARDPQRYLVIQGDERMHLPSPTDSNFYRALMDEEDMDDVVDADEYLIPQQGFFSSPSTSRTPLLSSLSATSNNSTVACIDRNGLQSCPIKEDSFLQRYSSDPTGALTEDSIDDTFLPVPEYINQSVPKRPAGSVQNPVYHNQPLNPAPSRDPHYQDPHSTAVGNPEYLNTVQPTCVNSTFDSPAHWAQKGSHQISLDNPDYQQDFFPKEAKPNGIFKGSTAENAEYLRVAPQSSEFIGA
# Chain of Follistatin-related protein 3 (Homo sapiens) (O95633 whole entry, looked up): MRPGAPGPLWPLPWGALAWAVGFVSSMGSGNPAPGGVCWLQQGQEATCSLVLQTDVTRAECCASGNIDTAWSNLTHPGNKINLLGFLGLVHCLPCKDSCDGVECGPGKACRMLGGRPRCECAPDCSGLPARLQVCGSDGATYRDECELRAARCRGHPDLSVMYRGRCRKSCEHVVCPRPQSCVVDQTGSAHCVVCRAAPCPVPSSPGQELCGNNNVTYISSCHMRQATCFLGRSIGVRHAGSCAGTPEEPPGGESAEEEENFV
SMILES,composite z-score [1],composite z-score [2],composite z-score [3],z-score [4],composite z-score [5],composite z-score [6],composite z-score [7],composite z-score [8],composite z-score [9],composite z-score [10],composite z-score [11],z-score [12],composite z-score [13],composite z-score [14],composite z-score [15],composite z-score [16],composite z-score [17],composite z-score [18],composite z-score [19],composite z-score [20]
CC(C)c1ccc(NN2C(C(O)C(C)c3ccccc3)C=CC3C(=O)N(c4ccccc4)C(=O)C32)cc1 (stereo not given),1.28,1.41,1.03,1.77 (inactive),1.09,1.28,0.308,0.838,0.18,-0.804,-0.377,1.63,0.162,2.61,1.35,0.474,0.252,2.01,2.3,2.13
COc1ccc(C(O)C2C=CC3C(=O)N(c4ccccc4)C(=O)C3N2Nc2ccccc2F)c2ccccc12 (stereo not given),0.85,1.59,1.4,-0.038 (inactive),1.04,1.32,0.531,1.36,-0.265,1.02,0.459,-0.673,0.903,2.6,0.994,0.416,0.425,1.26,1.28,2.12
COCCOC(=O)N1C(=O)[C@@]2(c3cc(C#CCNC(N)=O)ccc31)[C@H](c1ccccc1OCCO)N1[C@H](c3ccccc3)[C@H](c3ccccc3)OC(=O)[C@H]1[C@@H]2C(=O)N1CCCCCCC1,1.42,0.784,0.735,-0.402 (inactive),0.739,1.11,0.5,1.23,0.557,1.44,0.6,-1.84,0.621,1.47,0.716,0.14,0.31,-0.499,1.02,1.68
COCCCNC(=O)[C@@]1(Cc2ccccc2I)c2ccccc2C(=O)N(Cc2ccccc2OC)[C@H]1c1ccc(CO)cc1,-0.347,-0.302,0.941,0.932 (inactive),-0.0058,-0.116,-0.824,-0.557,-1.51,-1.43,1.39,-2.08,-0.43,0.0345,0.0879,-0.248,-0.0146,-0.537,-0.013,0.101
C=C(CC1([C@@H](NP(=O)(c2ccccc2)c2ccccc2)[C@H]2C[C@@H]2CCCC)CC1)c1cccc(OC)c1,-0.167,0.91,1.15,-2.52 (inactive),0.158,-0.3,-0.28,0.463,-1.14,1.03,0.812,-1.79,-0.872,1.48,0.691,0.103,0.313,1.46,0.182,-0.306
COCCOC(=O)N1C(=O)[C@@]2(c3ccccc31)[C@H](C(=O)Nc1nc3ccccc3s1)[C@H]1C(=O)O[C@H](c3ccccc3)[C@H](c3ccccc3)N1[C@@H]2c1ccccc1OCCO,1.53,0.114,0.653,-0.794 (inactive),0.906,0.783,0.209,0.678,0.0159,0.769,1.41,-1.83,0.146,1.51,0.476,-0.0685,-0.225,0.36,0.429,1.72
C=CC[C@]1(C(=O)NCC(O)CO)N=C(c2ccc(OCCCO)cc2)O[C@H]1c1ccccc1CN=[N+]=[N-] (stereo not given in full),-0.285,0.783,1.18,0.704 (inactive),0.722,0.7,-2.08,-1.17,-0.471,0.274,0.551,-1.06,-0.696,1.34,0.262,0.0181,-0.0146,-0.516,3.34,0.138
COc1cc2c(cc1O)C(C)N(Cc1sc3ccccc3c1Cl)CC2 (stereo not given),-0.0748,0.247,0.868,-0.283 (inactive),-1.16,-0.306,-1.27,-0.348,-1.56,-0.0182,-1.91,-0.728,-1.41,1.23,0.869,-0.117,0.075,0.426,-0.216,0.201
COc1ccc([Si](C)(C)[C@@H]2[C@@H](CC(=O)N3CCC[C@H]3CO)O[C@]3(C(=O)N(Cc4cccc(N5C(=O)c6cccc7cccc5c67)c4)c4ccccc43)[C@H]2C)cc1,1.22,-0.164,0.0325,-0.134 (inactive),0.415,0.0816,0.192,0.402,0.655,0.608,1.29,-2.11,0.456,1.15,-0.226,-0.108,-0.0793,-0.458,2.23,0.669
CO[C@H]1O[C@H](CO)[C@@H](OC(=O)CCc2ccccc2)[C@@H]2OC(=O)[C@@H](Cc3ccc4ccccc4c3)C/C=C/C[C@H](Cc3ccc4ccccc4c3)C(=O)O[C@@H]12,1.08,-0.653,0.46,-0.779 (inactive),-0.361,-0.346,-0.691,0.0223,-1.19,0.499,0.349,0.228,-0.817,-0.452,-0.119,-0.202,-0.0709,-0.266,-0.0222,1.33
